Rows were chosen to be rich in hits. Some 5.4% of all compounds tested hit in one or more screens of this group.
APOBEC3A inh: blocks human APOBEC3A ssDNA deamination. recombinant A3A, FAM/TAMRA ssDNA deamination fluorescence. inhibition, % at 20 µM. 0.41% of 330,000 active;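 active = at least 40% inhibition at 20 µM here, with at most 30% in a related deaminase screen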;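 note: plate controls were A3A with DMSO for no effect and wells lacking A3A enzyme for full effect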
rCAG RNA binder: binds r(CAG) RNA repeats. r(CAG) RNA repeat, TO-PRO-1 dye displacement fluorescence. inhibition, % at 3 µM. 1.3% of 370,000 active. AID 651821;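 active = inhibition above the plate cutoff, the mean of all test compounds on that plate plus 3 SD, cut at about 35% in these data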;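 note: 0% = DMSO alone and 100% = 100 µM mitoxantrone as full dye displacement; higher means more dye released from RNA so lower well fluorescence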
aDG glyco up: alpha-DG glycosylation activation; 0.22% of 360,000 active; activation, % at 10 µM; AID 624168; Pro5-aDG cells, alpha-DG glycosylation AlphaScreen (IIH6); 0% Pro5, 100% B10-LARGE cell signal;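 active = activation of at least 8% versus controls, or a plate z-score of at least 8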;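 note: Pro5 are CHO cells carrying HIG-tagged alpha-DG that lacks glycosylation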
APOBEC3G inh: APOBEC3G (human) deaminase inhibition | Q9HC16 | recombinant A3G, ssDNA deamination FAM/TAMRA fluorescence | inhibition, % at 20 µM | 0.28% of 330,000 active;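 active = inhibition of at least 40% at 20 µM, with no more than 30% in the related APOBEC3A deaminase screen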;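 note: plate controls were DMSO wells with A3G for no effect and wells lacking A3G enzyme for full effect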
Target sequence (Q9HC16 whole entry, looked up): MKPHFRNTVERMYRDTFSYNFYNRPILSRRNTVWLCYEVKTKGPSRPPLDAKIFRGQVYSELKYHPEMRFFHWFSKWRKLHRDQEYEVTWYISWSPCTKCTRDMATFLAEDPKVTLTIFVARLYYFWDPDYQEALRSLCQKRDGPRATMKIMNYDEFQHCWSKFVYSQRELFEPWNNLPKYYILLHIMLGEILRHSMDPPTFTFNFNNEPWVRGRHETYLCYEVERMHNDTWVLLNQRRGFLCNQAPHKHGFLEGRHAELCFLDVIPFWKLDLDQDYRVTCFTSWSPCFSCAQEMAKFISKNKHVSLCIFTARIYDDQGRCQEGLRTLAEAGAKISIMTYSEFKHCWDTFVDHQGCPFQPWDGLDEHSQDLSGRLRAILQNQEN
PHOSPHO1 inh: blocks human PHOSPHO1 phosphatase activity; Q8TCT1; inhibition, % at 13.3 µM; recombinant PHOSPHO1, absorbance phosphatase assay; 1.1% of 290,000 active; in the data active = inhibition above about 60%
ALR H2O2 inh: blocks human ALR sulfhydryl oxidase activity; P55789; purified ALR, DTT oxidation, H2O2 HRP-luminol luminescence; inhibition, % (concentration not given with the values); 3.8% of 290,000 active;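 active = mean replicate inhibition above about 79%, with every replicate also reaching it, limit read from the data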
Target sequence (P55789 whole entry, looked up): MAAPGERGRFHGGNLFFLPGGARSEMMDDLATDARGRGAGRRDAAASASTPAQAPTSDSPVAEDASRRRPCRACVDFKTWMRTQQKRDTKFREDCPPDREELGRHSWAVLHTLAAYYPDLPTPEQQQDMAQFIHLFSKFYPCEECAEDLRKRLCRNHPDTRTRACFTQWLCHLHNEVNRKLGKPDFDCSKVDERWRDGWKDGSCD
An asterisk follows results filed as active; nt = not tested or not shown.

SMILES | APOBEC3A inh | rCAG RNA binder | aDG glyco up | APOBEC3G inh | PHOSPHO1 inh | ALR H2O2 inh
COc1cccc(C(=O)N2CCC[C@@H]2C(=O)N2CCC[C@@H]2C(=O)NCc2ccccc2)c1 | nt | 2 | nt | nt | nt | nt
C[C@H]1COc2cc(NCCO)ccc2S(=O)(=O)N1 | nt | 2 | nt | nt | nt | nt
CCC(=O)N(C)CCc1cc2c(c(OC)c1/C=N/Nc1ccc(C(=O)O)cc1)OCO2 | 3 | 4 | 0 | 5 | 11 | 99*
COc1ccccc1C(=O)NCC(c1ccco1)N1CCc2ccccc21 (configuration not stated) | -2 | -2 | 0 | -2 | nt | nt
O=C(O)c1cc(NCc2cccs2)ccc1N1CCOCC1 | -1 | -1 | 0 | -1 | 5 | 98*
COc1ccccc1C(=O)N1CCN(C(=O)[C@H](CCc2ccccc2)NC(=O)[C@H]2O[C@@H](n3cnc4c(N)ncnc43)[C@H](O)[C@@H]2O)CC1 | nt | 1 | nt | nt | nt | nt
O=C(CC1Sc2ccccc2NC1=O)OCC(=O)N1CCc2ccccc21 (configuration not stated) | 6 | 9 | 0 | -4 | 62* | nt
COC(=O)c1cc(-c2ccc(F)c(Cl)c2)c(=O)n2c1CCC2 | nt | -1 | nt | nt | nt | nt
C=CCn1c(-c2csc(-c3ccccc3)n2)n[nH]c1=S | -4 | 12 | 0 | 11 | 12 | 14
CSc1nsc(/C=C/Nc2ccc(F)cc2F)c1C#N | -6 | nt | 0 | -7 | -17 | -18
COc1ccc(CN(CC#Cc2ccccc2)Cc2ccccc2)c(OC)c1 | nt | -1 | nt | nt | nt | nt
O=C(C[C@@H]1CC[C@@H]2[C@H](COC[C@H](O)CN2CCC(F)(F)F)O1)NCc1ccc2c(c1)OCO2 | nt | 0 | 0 | nt | nt | nt
C=CCNc1sc(C(=O)c2ccccc2)c(N)c1C#N | -5 | -4 | 0 | -6 | 96* | nt
Brc1ccc(CN2CCN(c3ncc(Cc4ccccc4)cn3)CC2)cc1 | nt | 3 | nt | nt | nt | nt
Cc1cc(C(=O)CSc2ncnc3ccccc23)c(C)n1C1CC1 | -3 | 6 | 1 | -8 | nt | 98*
CCCCNC(=O)C[C@H]1C(=O)N(CCCOC)C2=CCCCC[C@]21C(=O)OC | nt | -1 | nt | nt | nt | nt
O=C(NCc1ccco1)c1ccc(-c2ccc3nccn3c2)cc1 | nt | 8 | 0 | nt | nt | nt
CCN(CC)c1ccc(/C=N/NC(=O)c2ccc3nc[nH]c3c2)c(O)c1 | 0 | nt | 0 | 1 | 32 | 97*
O=C(CSc1nc2ccccc2[nH]1)Nc1nc(-c2ccc(Br)cc2)cs1 | -4 | 7 | 0 | -7 | 7 | 98*
O=C(c1ccccc1)C(CCC(CN1CCOCC1)C(=O)c1ccccc1)CN1CCOCC1 (configuration not stated) | -3 | -4 | -1 | -5 | 11 | 98*
O=C(CSc1nccc(=O)[nH]1)Nc1ccc(F)c(Cl)c1 | 0 | 4 | 0 | -1 | 10 | 100*
O=C(CSc1ncnc2nc[nH]c12)c1ccc([N+](=O)[O-])cc1 | -2 | 5 | 0 | -4 | 34 | 93*
CCOc1cc(C2C(C#N)=C(N)SC(N)=C2C#N)ccc1OCCN1CCOCC1 | -4 | 15 | 0 | -6 | 59 | 99*
CC1(C2CC2)NC(=O)N(CC(=O)Nc2ccc(SC(F)F)cc2)C1=O (configuration not stated) | -3 | 1 | 0 | -9 | nt | -5
Cc1[nH]c2ccccc2c1C(=O)CN1CCSCC1 | -3 | -1 | 0 | -6 | -6 | 97*
SMILES | APOBEC3A inh | rCAG RNA binder | aDG glyco up | APOBEC3G inh | PHOSPHO1 inh | ALR H2O2 inh
Cc1cc(C)c(C#N)c(SCC(=O)Nc2ccc(S(=O)(=O)Nc3onc(C)c3C)cc2)n1 | -1 | 22 | 0 | -6 | -14 | 96*
Cc1csc(NC(=O)CSc2ncnc3ccccc23)n1 | -2 | 5 | 0 | -7 | 63* | 75
CCCC(=O)NNc1c2ccccc2nc2ccccc12 | 0 | -1 | 0 | -2 | -4 | 99*
Cc1cc(C(=O)NNc2ccc(F)cc2F)no1 | -3 | -1 | 0 | -5 | 22 | 98*
S=C(NCCN1CCOCC1)Nc1ccc(Cl)cc1Cl | 0 | -1 | 0 | 1 | -2 | 95*
COc1ccc(-c2coc3cc(O)ccc3c2=O)cc1 | 1 | 3 | 0 | -3 | nt | -4
COc1cccc(N2CCN(Cc3nnnn3C3CCCCC3)CC2)c1 | 0 | -1 | 0 | 0 | 10 | 89*
COc1cc(OC)c(NC(=O)NNC(=O)C(=O)NC2CC2)cc1Cl | nt | 3 | nt | nt | nt | nt
Cc1sc2ncnc(SCc3ccco3)c2c1C | -1 | 1 | 0 | 2 | 37 | 91*
NS(=O)(=O)c1ccc(N=Nc2c(O)ccc3ccccc23)cc1 | 4 | 21 | 0 | 3 | -8 | -19
O=C(NC1CCCCN(Cc2cccc(Cl)c2)C1=O)c1ccccn1 (configuration not stated) | nt | 1 | nt | nt | nt | nt
CC1CCC/C(=C\Nc2ccc3c(c2)OCO3)C1=O (configuration not stated) | 8 | 7 | 0 | 4 | 81* | -12
COc1cc(C(=O)CCN2CCC(c3ccccc3)C2)cc(OC)c1OC (configuration not stated) | -2 | -5 | 0 | 4 | -16 | 98*
Cc1ccc(S(=O)(=O)NC(=O)C2(C)CCN2C(=O)C2CCCCC2)nc1 (configuration not stated) | nt | 4 | 0 | nt | nt | nt
CN1CCN(C=NC2=NN(c3cccc(C(F)(F)F)c3)CC2)CC1 | -3 | -1 | 0 | -7 | -23 | 99*
COC(=O)Cn1c(C)c(/C=C/c2cc[n+](C)cc2)c2ccccc21 | 80 | -117 | 0 | 31 | 24 | -17
O=C1Nc2ccc([N+](=O)[O-])cc2OC1CCN1CCOCC1 (configuration not stated) | 1 | 0 | 0 | -4 | 32 | nt
CCCCCc1ccc(-c2n[nH]c(=O)c3ccccc23)cc1 | nt | -1 | nt | nt | nt | nt
C[C@@H]1ON(C)[C@H]2C[C@H]3c4cc(Nc5ccccc5)ccc4CCN3C[C@@H]12 | nt | -1 | nt | nt | nt | nt
CC(C)(C(=O)N1CCC1(C)C(=O)NS(=O)(=O)c1ccc(Cl)s1)c1ccccc1 (configuration not stated) | nt | 23 | 0 | nt | nt | nt
S=c1[nH]nc(COc2ccc(Cl)cc2)o1 | -6 | 3 | 0 | -4 | 103* | 23
O=C(Nc1ccc(Nc2ccccc2)cc1)C(Cl)Cl | -6 | 4 | 0 | -8 | -1 | 92*
O=[N+]([O-])c1ccccc1S(=O)(=O)Nc1ccc(S(=O)(=O)Nc2nccs2)cc1 | -2 | 4 | 0 | -12 | 45 | nt
COc1ccc(OC)c(NS(=O)(=O)c2ccc(SC)cc2)c1 | -10 | 3 | 0 | -2 | -1 | 2
COc1ccc(-c2ccc(CCC(=O)O)n2NC(N)=O)cc1 | 4 | -1 | 0 | 5 | 19 | 31
CC(=O)c1ccc(N2CCN(C(=O)CCCn3c(=S)[nH]c4cc5c(cc4c3=O)OCO5)CC2)cc1 | 0 | 1 | 0 | -5 | 63* | 5
COCc1cc(C)n(CC(=O)Nc2ccc(N3CCOCC3)c(Cl)c2)c(=O)c1C#N | -1 | 4 | 0 | -15 | 35 | -2
COc1ccc(/C=N/NC(=O)c2ccco2)cc1Cn1nc(C)cc1C | -1 | -1 | 0 | 0 | -5 | 77*
